Assay [1] in a line: ATG_CRE_CIS: Attagene CIS-FACTORIAL HepG2 Assay for human cAMP Responsive Element (CRE) binding protein 3 (AID 2282926). As to conditions: HepG2 CRE cis-reporter, Attagene multiplexed mRNA; actives raise or lower the signal. The method in brief: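 HepG2 cells transiently transfected with a multiplexed reporter library (CRE-driven unit among them) were dosed for 24 h. Reporter mRNA was quantified by RT-PCR, fluorescent labelling, HpaI digestion and capillary electrophoresis, with bidirectional fitting against DMSO baseline.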

The target of assay [2] is CCAAT/enhancer-binding protein beta (Homo sapiens) (UniProt P17676). The assay can be described thus: ATG_C_EBP_CIS: Attagene CIS-FACTORIAL HepG2 Assay for human CCAAT/Enhancer Binding Protein (C/EBP) beta (AID 2282927). Conditions: HepG2 Attagene cis-factorial transcription factor reporter; actives raise or lower the signal. The method in brief: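 Endogenous transcription factor activity in human liver HepG2 cells is inferred from induction of a CEBPB-linked reporter mRNA. Exposure lasts 24 h; activity is fitted in both directions relative to DMSO.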
CCAAT/enhancer-binding protein beta (Homo sapiens), sequence (P17676 whole entry, looked up): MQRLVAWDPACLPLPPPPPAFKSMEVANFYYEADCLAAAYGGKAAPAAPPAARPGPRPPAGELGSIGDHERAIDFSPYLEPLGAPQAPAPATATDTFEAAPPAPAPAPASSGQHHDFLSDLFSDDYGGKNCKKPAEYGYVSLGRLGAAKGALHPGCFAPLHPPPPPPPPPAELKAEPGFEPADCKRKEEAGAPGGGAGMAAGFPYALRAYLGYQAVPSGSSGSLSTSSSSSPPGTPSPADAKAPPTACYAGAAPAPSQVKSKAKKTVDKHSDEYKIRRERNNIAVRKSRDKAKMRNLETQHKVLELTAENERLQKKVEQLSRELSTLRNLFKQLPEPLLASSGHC

Assay [3] is described as follows: ATG_CMV_CIS: Attagene CIS-FACTORIAL HepG2 Assay for human CMV (Internal Marker) (AID 2282928).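 Note: endpoint acts as a background internal control marker rather than a target.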 Conditions: HepG2 CMV promoter reporter, transcription factor profiling; actives raise or lower the signal. An outline of the steps:
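Cell system: HepG2, transiently transfected multiple reporter units under cis promoters. Exposure: 24 h. Detection: RT-PCR, FAM labeling, HpaI digestion, capillary electrophoresis. Analysis: bidirectional, DMSO baseline.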

Assay [4] is described as follows: ATG_DR4_LXR_CIS: Attagene CIS-FACTORIAL HepG2 Assay for human Liver X Receptor (LXR), DR4 submotif (AID 2282929). Conditions: HepG2 Attagene DR4 cis-reporter, mRNA transcription; actives raise or lower the signal. An outline of the steps:
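Endogenous factor activity at a DR4 cis-element is read as reporter mRNA in transiently transfected HepG2 cells. Exposure lasts 24 h; transcripts are amplified, fluorescently labelled and sized by capillary electrophoresis, with DMSO as baseline.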

Assay [5] addresses Aryl hydrocarbon receptor (Homo sapiens) (UniProt P35869). Description: ATG_Ahr_CIS: Attagene CIS-FACTORIAL HepG2 Assay for human Aryl Hydrocarbon Receptor (Ahr) (AID 2282930). Conditions: HepG2 AhR cis-factorial reporter transcription; actives raise or lower the signal. The method in brief:
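Transient MRTU transfection of HepG2 → 24 h compound exposure → total RNA, oligo(dT) RT → PCR, 6-FAM extension, HpaI cut → CE fluorescence. DMSO = baseline; bidirectional curve fit.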

Assay [6] is described as follows: ATG_AP_1_CIS: Attagene CIS-FACTORIAL HepG2 Assay for human Activator Protein 1 (AP-1) (AID 2282931). As to conditions: HepG2 Attagene cis-factorial AP-1 reporter mRNA; actives raise or lower the signal. The method in brief:
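Fluorescence of labelled PCR fragments separated by capillary electrophoresis gives reporter mRNA levels. HepG2 with transfected cis-regulated reporter units, 24 h exposure; DMSO serves as baseline for bidirectional curve fits.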

Assay [7] is described as follows: ATG_AP_2_CIS: Attagene CIS-FACTORIAL HepG2 Assay for human Activator Protein 2 (AP-2) (AID 2282932). As to conditions: HepG2 AP-2 cis-reporter, Attagene transcription factor profiling; actives raise or lower the signal. An outline of the steps:
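HepG2, transient MRTU transfection, cis-regulated reporters; 24 h compound exposure; RNA isolated, RT-PCR, 6-FAM labelling, HpaI digest, CE fluorescence. DMSO = negative control/baseline, bidirectional fit.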

The nature of assay [8]: ATG_BRE_CIS: Attagene CIS-FACTORIAL HepG2 Assay for human Bone Morphogenetic Protein (BMP) Response Element (BRE) (AID 2282933). Conditions: HepG2 BMP response element reporter, Attagene transcription factor profiling; actives raise or lower the signal. An outline of the steps:
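Read-out: reporter mRNA induction quantified by RT-PCR and capillary electrophoresis after 24 h chemical exposure of transfected HepG2 cells. Endogenous factor activity on the BMP response element; gain or loss fitted against DMSO baseline.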

The target of assay [9] is Retinoic acid receptor alpha (Homo sapiens) (UniProt P10276). The assay can be described thus: ATG_DR5_RAR_CIS: Attagene CIS-FACTORIAL HepG2 Assay for human Retinoic Acid Receptor Alpha (RARE), DR5 submotif (AID 2282934). Conditions: HepG2 Attagene cis-factorial RARE DR5 reporter, mRNA; actives raise or lower the signal. An outline of the steps:
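Transient MRTU transfection of HepG2; 24 h compound treatment; TriZol RNA, oligo(dT) RT, PCR, FAM labelling, capillary electrophoresis. Bidirectional fit vs DMSO. Endogenous TF activity at DR5 RARE.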

Active and inactive are the calls of the source. Rule for the calls: active = hit-call score of the fitted dose curve at least 0.9, where 1 is the maximum; inactive = score below 0.9.

Aryl hydrocarbon receptor (Homo sapiens), sequence (P35869 whole entry, looked up): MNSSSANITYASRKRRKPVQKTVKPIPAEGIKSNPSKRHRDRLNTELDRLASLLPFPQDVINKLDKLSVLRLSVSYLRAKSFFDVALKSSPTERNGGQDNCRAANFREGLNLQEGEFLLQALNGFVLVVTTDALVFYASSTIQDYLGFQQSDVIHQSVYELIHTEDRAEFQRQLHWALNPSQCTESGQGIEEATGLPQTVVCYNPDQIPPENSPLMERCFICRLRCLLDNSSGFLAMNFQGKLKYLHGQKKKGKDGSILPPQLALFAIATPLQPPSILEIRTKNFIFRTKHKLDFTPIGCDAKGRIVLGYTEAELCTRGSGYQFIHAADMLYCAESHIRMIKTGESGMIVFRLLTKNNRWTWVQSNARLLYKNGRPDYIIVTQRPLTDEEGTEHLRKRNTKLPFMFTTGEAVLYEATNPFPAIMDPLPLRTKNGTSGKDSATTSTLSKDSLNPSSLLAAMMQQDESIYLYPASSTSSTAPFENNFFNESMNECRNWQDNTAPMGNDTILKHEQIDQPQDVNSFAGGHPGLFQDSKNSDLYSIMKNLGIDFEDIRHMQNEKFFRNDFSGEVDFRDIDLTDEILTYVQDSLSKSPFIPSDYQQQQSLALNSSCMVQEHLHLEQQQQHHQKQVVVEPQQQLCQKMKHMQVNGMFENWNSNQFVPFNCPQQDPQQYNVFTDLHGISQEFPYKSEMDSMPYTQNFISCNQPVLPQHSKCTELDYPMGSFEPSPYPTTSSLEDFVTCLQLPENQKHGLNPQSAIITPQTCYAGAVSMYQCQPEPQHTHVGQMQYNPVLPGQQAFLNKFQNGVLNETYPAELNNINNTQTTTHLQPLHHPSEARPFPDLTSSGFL
Retinoic acid receptor alpha (Homo sapiens), sequence (P10276 whole entry, looked up): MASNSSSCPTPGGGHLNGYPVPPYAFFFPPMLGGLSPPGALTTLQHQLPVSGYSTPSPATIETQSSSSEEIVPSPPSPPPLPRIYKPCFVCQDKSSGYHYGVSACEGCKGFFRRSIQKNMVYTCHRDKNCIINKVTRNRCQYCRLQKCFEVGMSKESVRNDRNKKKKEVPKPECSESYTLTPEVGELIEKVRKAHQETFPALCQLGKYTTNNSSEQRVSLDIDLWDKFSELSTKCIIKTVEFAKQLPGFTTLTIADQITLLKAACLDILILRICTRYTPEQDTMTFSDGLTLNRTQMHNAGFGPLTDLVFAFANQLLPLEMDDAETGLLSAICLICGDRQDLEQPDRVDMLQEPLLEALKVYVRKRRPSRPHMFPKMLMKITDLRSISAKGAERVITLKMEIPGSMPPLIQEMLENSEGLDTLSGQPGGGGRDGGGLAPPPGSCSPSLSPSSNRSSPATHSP

As for `C=CC(=O)OCCCCCC`, the call in assay [1], in assay [2], in assay [3], in [4], in assay [5] and in [6] was inactive. Besides, the molecule was called inactive in assay [7] and in assay [8].
As for `CC(C)(CO)CO`, the call in [1], in assay [2], in [3], in [4], in [5] and in assay [6] was inactive. The molecule was called inactive in assay [7] and in [8].
As to `COc1cc(OC)c2ccc(=O)oc2c1`, the molecule was classed as inactive in assay [1], in [2], in assay [3], in assay [5], in assay [6] and in assay [7]. Further, in assay [8], the outcome was inactive. Further, the concentration at half-maximal activity (AC50) in assay [4] was 2.81 µM (active).
For `CC/C=C\CCCCO`, the outcome in assay [1], in assay [2], in assay [3], in assay [4], in assay [5] and in assay [6] was inactive. In addition, the outcome in assay [7] and in [8] was inactive.
Consider `OCC=Cc1ccccc1`, for which the outcome in assay [1], in assay [2], in [3], in assay [4], in assay [6] and in assay [7] was inactive. In addition, in assay [8], the molecule was called inactive. For the same molecule, the concentration at half-maximal activity (AC50) in [5] was 50.1 µM (active).
As to `Brc1cc(Br)cc(Br)c1`, the molecule was called inactive in assay [1], in assay [2], in assay [3], in assay [4], in assay [5] and in assay [6]. Also, the molecule was called inactive in assay [7] and in assay [8].
`CCCCCCC(C)O` (stereo unspecified): the molecule was classed as inactive in assay [1], in assay [2], in assay [3], in assay [4], in [5] and in [6]. The molecule was called inactive in [7] and in assay [8].
In the case of `CCC=C(C)C=O`, the molecule was called inactive in assay [1], in [2], in assay [3], in [4], in [5] and in [6]. Also, the call in [7] and in [8] was inactive.
For the molecule `CCCc1ccc(N)cc1`, the outcome in assay [1], in assay [2], in assay [3], in assay [4], in assay [5] and in [6] was inactive. In addition, the outcome in [7] and in assay [8] was inactive.
On to `CCCC1CCOC(C)S1` (stereo unspecified), for which the molecule was classed as inactive in [1], in [2], in assay [3], in assay [4], in assay [5] and in assay [6]. Also, the molecule was classed as inactive in [7] and in assay [8].
Turning to `O=c1cc[nH]cc1`, the molecule was classed as inactive in [1], in assay [2], in assay [3], in assay [4], in assay [5] and in assay [6]. In addition, the result in [7] and in assay [8] was inactive.
Take `C1CCCNCC1`: the call in assay [1], in assay [2], in assay [3], in [4], in assay [6] and in assay [7] was inactive. For the same molecule, the molecule was called inactive in assay [8]. Moreover, in [5], the AC50 was 62.5 µM (active).
Consider `CC(C)Cc1ccc(C(C)C(=O)O)cc1` (stereo unspecified), for which the molecule was called inactive in assay [1], in assay [2], in assay [3], in assay [4], in assay [5] and in assay [6]. Besides, the result in assay [7], in assay [8] and in assay [9] was inactive.
For `COC(=O)C(C)Oc1ccc(Oc2ncc(C(F)(F)F)cc2Cl)cc1` (stereo unspecified), the molecule was called inactive in assay [1], in assay [2], in [3], in assay [4], in [6] and in [7]. Further, the AC50 was 3.09 µM (active) in assay [5] and 149 µM (active) in assay [8].
For the molecule `NC(N)=S`, the result in assay [1], in assay [2], in assay [3], in [4], in [5] and in [6] was inactive. Also, the call in assay [7] and in [8] was inactive.
With `CC1COC(=O)O1` (stereo unspecified), the molecule was called inactive in assay [1], in assay [2], in [3], in [4], in assay [5] and in assay [6]. For the same molecule, the molecule was classed as inactive in assay [7] and in assay [8].
Consider `CC1=CCC(C(C)C)=CC1`, for which the molecule was classed as inactive in assay [1], in assay [2], in [3], in [4], in assay [5] and in assay [6]. Also, the molecule was classed as inactive in [7] and in assay [8].
Consider `CC(O)CNCC(C)O` (stereo unspecified), for which the call in [1], in [2], in assay [3], in assay [4], in [5] and in assay [6] was inactive. Also, the result in assay [7] and in assay [8] was inactive.
On to `CCOCC(C)O` (stereo unspecified), for which the outcome in [1], in assay [2], in assay [3], in [4], in [5] and in assay [6] was inactive. The molecule was called inactive in assay [7] and in assay [8].
As to `CCC(C)(C)C1CCC(OC)CC1` (stereo unspecified), the result in [1], in [2], in assay [3], in assay [4], in assay [5] and in [6] was inactive. For the same molecule, the molecule was classed as inactive in assay [7] and in [8].
Turning to `CCOC(=O)CC(C)C`, the result in assay [1], in [2], in [3], in assay [4], in [5] and in [6] was inactive. For the same molecule, the call in assay [7] and in assay [8] was inactive.
Take `O=C1CCCCCCCCCCCC(=O)OCCO1`: the molecule was classed as inactive in assay [1], in [2], in assay [3], in assay [4], in assay [5] and in [6]. Further, the outcome in assay [7] and in assay [8] was inactive.
On to `CCCCN(CCO)CCO`, for which the result in assay [1], in assay [2], in assay [3], in [4], in assay [5] and in [6] was inactive. Also, the molecule was classed as inactive in assay [7] and in assay [8].
On to `Cc1cc(O)c(C)c(C)c1O`, for which the result in [1], in assay [2], in [4], in assay [6] and in assay [7] was inactive. The half-maximal activity concentration (AC50) in assay [3] is 18.5 µM (active); in assay [5] it was 17.8 µM (active); in assay [8] it was 52.8 µM (active).
As to `CN(C)C`, the result in [1], in [2], in assay [3], in [4], in assay [5] and in [6] was inactive. In addition, the molecule was classed as inactive in [7] and in assay [8].
Take `CCCCCCCCCCOC(=O)c1ccccc1C(=O)OCCCCCCCC`: the molecule was called inactive in assay [1], in [2], in assay [3], in assay [4], in assay [5] and in [6]. The outcome in assay [7] and in [8] was inactive.
With `CC=CC(=O)C1=C(C)C=CCC1(C)C`, the result in assay [1], in assay [2], in assay [3], in assay [4], in [5] and in [6] was inactive. Moreover, the call in assay [7] and in [8] was inactive.
As for `CCCC(O)C(CC)CO` (stereo unspecified), the result in assay [1], in assay [2], in assay [3], in assay [4], in assay [5] and in assay [6] was inactive. Moreover, the result in [7] and in [8] was inactive.
Take `O=C1OCc2ccccc21`: the call in assay [1], in assay [2], in [3], in assay [4], in assay [5] and in [6] was inactive. The call in assay [7] and in assay [8] was inactive.
As for `C=CC(C)(CCC=C(C)C)OC(=O)CC` (stereo unspecified), the result in assay [1], in assay [2], in assay [3], in assay [4], in assay [5] and in [6] was inactive. The molecule was classed as inactive in assay [7] and in assay [8].

In general, AC50 refers to the midpoint of the concentration-response curve, whichever way the signal moves.

For the origin of these results see PubChem BioAssay (EPA / NIEHS).
